Records with an inconclusive call do not appear. Where a structure was tested more than once in an assay, its records may differ in their call. The source made the active and inactive calls. Unless noted, calls come from the whole dose curve; as a rule, active = well fitted curve in the direction sought with a large enough effect in the repeat runs; inconclusive = weak or mixed curves; inactive = no such curve, though single readings can be large; an effect the other way counts as inactive or inconclusive.
Legend:
[1] = qHTS assay to identify small molecule agonists of the androgen receptor (AR) signaling pathway in the presence of an antagonist - cell viability counter screen (AID 1259379); note: nearly all actives have a fitted effect of over 25% in size; note: potency is the fitted concentration of half-maximal effect
Outline: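 Nilutamide-containing (3.0uM final) MDA-kb2 cultures, 3,000 cells/well, were treated with compounds across 15 concentrations. After 16 hr at 37C with no CO2, cell viability was determined by CellTiter-Fluor fluorescence in the luciferase assay wells.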

[2] = qHTS assay to identify small molecule agonists of the estrogen receptor beta (ER-beta) signaling pathway - cell viability counter screen (AID 1259380); note: nearly all actives have a fitted effect of over 30% in size; note: potency is the fitted concentration of half-maximal effect
Outline: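 Steps: plate ER-beta-UAS-bla HEK293T cells, rest 6 hr; add compounds in DMSO; incubate 16 hr at 37C, 5% CO2; add FRET substrate 2 hr; add CellTiter-Glo, wait 30 min at room temperature; read luminescence.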

[3] = qHTS assay to identify small molecule antagonists of the estrogen receptor beta (ER-beta) signaling pathway - cell viability counter screen (AID 1259382); note: nearly all actives have a fitted effect of over 55% in size; note: potency is the fitted concentration of half-maximal effect
Outline: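 Viability is scored by CellTiter-Glo luminescence (30 min, room temperature) in ER-beta-UAS-bla HEK293T wells already read for reporter fluorescence. Compound exposure lasts 16 hr at 37C alongside 1nM 17-beta-estradiol in charcoal-stripped serum medium.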

[4] = target: Estrogen receptor (Homo sapiens) (UniProt P03372); experiment: qHTS assay to identify small molecule agonists of the estrogen receptor alpha (ER-alpha) signaling pathway in the presence of an antagonist (AID 1259383; calls by dose curve; note: nearly all actives have a fitted effect of over 15% in size; note: potency is the fitted concentration of half-maximal effect; for activation: top concentration of the series differs between compounds)
Estrogen receptor (Homo sapiens), sequence (P03372 whole entry, looked up): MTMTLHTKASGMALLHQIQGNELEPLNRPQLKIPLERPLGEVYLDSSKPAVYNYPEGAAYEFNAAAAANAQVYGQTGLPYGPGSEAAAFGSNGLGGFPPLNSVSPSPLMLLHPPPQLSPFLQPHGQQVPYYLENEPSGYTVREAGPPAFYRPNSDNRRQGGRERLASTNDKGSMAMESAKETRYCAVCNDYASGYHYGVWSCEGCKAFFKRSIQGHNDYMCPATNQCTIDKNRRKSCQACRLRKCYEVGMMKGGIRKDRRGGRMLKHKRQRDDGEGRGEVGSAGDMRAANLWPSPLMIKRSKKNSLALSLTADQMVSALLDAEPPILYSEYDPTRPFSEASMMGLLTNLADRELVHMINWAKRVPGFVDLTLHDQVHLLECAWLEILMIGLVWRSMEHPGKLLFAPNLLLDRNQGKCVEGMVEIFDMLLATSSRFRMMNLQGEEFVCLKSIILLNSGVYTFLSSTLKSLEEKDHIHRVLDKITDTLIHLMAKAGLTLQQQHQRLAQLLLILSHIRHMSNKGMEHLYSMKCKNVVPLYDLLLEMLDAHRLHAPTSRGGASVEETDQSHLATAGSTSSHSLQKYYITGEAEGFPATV
Outline: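 Readout was ERE-driven luciferase luminescence in VM7Luc4E2 cells, which express full-length ER-alpha endogenously. Compounds were tested at 15 concentrations for 22hr alongside 10.0nM ICI-182,780 (final concentration).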

[5] = qHTS assay to identify small molecule agonists or antagonists of the thyroid stimulating hormone receptor (TSHR) signaling pathway - wild type cell line counter screen (AID 1259384; calls by dose curve)
Outline: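 Counter screen in untransfected Hek293: compounds (15-point titration, triplicate) plus phosphodiesterase inhibitor Ro20-1724 added after 18 h plating; 30 min RT. Intracellular cAMP via competitive d2/cryptate immunoassay, 1 h incubation.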

[6] = target: Thyrotropin receptor (Homo sapiens) (UniProt P16473); experiment: qHTS assay to identify small molecule antagonists of the thyroid stimulating hormone receptor (TSHR) signaling pathway (AID 1259385; calls by dose curve; note: nearly all actives have a fitted effect of over 20% in size)
Thyrotropin receptor (Homo sapiens), sequence (P16473 whole entry, looked up): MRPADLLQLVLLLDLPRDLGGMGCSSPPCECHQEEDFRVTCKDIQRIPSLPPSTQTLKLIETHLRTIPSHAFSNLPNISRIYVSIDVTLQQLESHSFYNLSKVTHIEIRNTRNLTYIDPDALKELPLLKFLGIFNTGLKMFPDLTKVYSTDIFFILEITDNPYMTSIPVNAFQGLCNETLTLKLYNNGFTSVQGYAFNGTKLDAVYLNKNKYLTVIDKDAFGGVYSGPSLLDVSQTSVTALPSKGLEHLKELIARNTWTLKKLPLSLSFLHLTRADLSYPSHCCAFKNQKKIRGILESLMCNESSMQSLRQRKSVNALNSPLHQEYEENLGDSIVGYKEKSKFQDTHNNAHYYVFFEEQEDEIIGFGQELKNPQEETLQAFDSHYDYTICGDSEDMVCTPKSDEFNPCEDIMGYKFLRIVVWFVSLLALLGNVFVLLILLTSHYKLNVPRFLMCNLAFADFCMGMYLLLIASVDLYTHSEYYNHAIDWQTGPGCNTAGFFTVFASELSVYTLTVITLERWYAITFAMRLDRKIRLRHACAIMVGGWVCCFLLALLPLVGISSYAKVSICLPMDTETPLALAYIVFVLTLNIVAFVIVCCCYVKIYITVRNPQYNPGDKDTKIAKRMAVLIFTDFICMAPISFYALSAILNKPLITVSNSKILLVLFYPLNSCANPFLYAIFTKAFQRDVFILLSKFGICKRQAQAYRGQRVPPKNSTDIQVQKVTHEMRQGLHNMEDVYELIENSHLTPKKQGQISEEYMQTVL
Outline: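 Antagonist mode: compound-treated TSHR-expressing HEK293 cells were stimulated with 1.5 ng/mL TSH (final) in presence of Ro20-1724 for 30 min at RT. HTRF cAMP detection after 1 h; each compound tested at 15 concentrations, triplicate.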

[7] = qHTS assay to identify small molecule agonists of the estrogen receptor alpha (ER-alpha) signaling pathway in the presence of an antagonist - cell viability counter screen (AID 1259386);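 note: cells exposed to compounds for 22 h at 37 °C before the viability read; nearly all actives have a fitted effect of over 30% in size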; note: potency is the fitted concentration of half-maximal effect
Outline: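 In this counter screen, compound effects on VM7Luc4E2 viability were tested in the presence of the antagonist ICI-182,780 at 10.0nM final. Compounds were dosed at 15 concentrations, exposure lasted 22hr, and the CellTiter-Fluor signal was read.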

[8] = target: Progesterone receptor (Homo sapiens) (UniProt P06401); experiment: qHTS assay to identify small molecule agonists of the progesterone receptor (PR) signaling pathway (AID 1346784; calls by dose curve; note: nearly all actives have a fitted effect of over 30% in size)
Progesterone receptor (Homo sapiens), sequence (P06401 whole entry, looked up): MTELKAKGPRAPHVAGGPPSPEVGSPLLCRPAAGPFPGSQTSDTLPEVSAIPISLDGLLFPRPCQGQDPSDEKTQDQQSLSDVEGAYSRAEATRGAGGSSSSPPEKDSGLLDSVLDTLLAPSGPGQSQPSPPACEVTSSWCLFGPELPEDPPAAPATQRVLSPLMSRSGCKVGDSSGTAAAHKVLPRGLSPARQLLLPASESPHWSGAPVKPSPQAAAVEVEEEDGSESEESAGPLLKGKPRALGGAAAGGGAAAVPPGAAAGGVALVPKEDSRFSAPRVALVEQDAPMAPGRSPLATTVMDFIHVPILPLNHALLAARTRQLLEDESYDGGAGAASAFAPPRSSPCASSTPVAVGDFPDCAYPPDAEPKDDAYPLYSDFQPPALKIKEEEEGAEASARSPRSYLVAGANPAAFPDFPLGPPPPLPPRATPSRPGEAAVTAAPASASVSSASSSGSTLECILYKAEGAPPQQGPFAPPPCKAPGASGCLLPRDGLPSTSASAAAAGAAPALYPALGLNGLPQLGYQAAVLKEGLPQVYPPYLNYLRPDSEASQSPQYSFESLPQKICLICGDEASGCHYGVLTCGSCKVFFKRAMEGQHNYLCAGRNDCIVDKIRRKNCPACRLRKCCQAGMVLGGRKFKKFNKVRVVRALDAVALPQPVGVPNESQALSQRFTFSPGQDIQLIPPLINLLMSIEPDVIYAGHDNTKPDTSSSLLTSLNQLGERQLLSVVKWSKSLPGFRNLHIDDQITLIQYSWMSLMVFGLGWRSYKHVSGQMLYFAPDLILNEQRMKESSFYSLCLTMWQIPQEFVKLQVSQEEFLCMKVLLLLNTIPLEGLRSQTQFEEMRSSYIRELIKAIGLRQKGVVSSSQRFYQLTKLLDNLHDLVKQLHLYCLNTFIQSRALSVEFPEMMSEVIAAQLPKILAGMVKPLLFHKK
Outline: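 Beta-lactamase reporter read-out: after 16 hr compound treatment at 37C and a further 2 hr at room temperature with LiveBLAzer B/G FRET substrate, fluorescence was measured in PR-UAS-bla HEK 293T cells grown in 2% charcoal-stripped serum.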

[9] = qHTS assay to identify small molecule antagonists of the progesterone receptor (PR) signaling pathway - cell viability counter screen (AID 1346798); note: nearly all actives have a fitted effect of over 50% in size; note: potency is the fitted concentration of half-maximal effect
Outline: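 HEK293T PR-UAS-bla, 2% charcoal-stripped FBS; 4 hr pre-plate; cpd + R5020, 16 h 37C; LiveBLAzer read first; then CellTiter-Glo 30 min RT, luminescence.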

[10] = qHTS assay to identify small molecule agonists of the progesterone receptor (PR) signaling pathway - cell viability counter screen (AID 1346799; calls by dose curve; note: nearly all actives have a fitted effect of over 45% in size; note: potency is the fitted concentration of half-maximal effect)
Outline: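 Luminescence from CellTiter-Glo, added after the beta-lactamase FRET read in the same wells, gave cytotoxicity in PR-UAS-bla HEK293T cells treated with compounds for 16 hr at 37C.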

[11] = qHTS assay to identify small molecule antagonists of the TGF-beta/Smad signaling pathway - cell viability counter screen (AID 1346824); note: nearly all actives have a fitted effect of over 50% in size
Outline: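 Cytotoxicity counter-screen run in the same wells as the beta-lactamase Smad reporter read: CellTiter-Glo luminescence after 30 min at room temperature. HEK 293T SBE-bla cells had 5 hr compound exposure at 37 C with TGF-beta1 (0.25 ng/mL stock).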

[12] = qHTS assay to identify small molecule agonists of the TGF-beta/Smad signaling pathway - cell viability counter screen (AID 1346829); note: top concentration of the series differs between compounds; nearly all actives have a fitted effect of over 45% in size
Outline: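 In parallel with the Smad reporter read, viability of HEK 293T cells stably carrying SBE-bla is quantified by ATP luminescence following 5 hr compound treatment.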

[13] = qHTS assay to identify small molecule agonists of the TGF-beta/Smad signaling pathway (AID 1346859; active = well fitted activation curve with a large enough effect in the signal ratio in the repeat runs, not every such curve was filed as active; the % refers to the signal ratio; note: series mostly up to about 77 µM)
Outline: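 SBE-bla HEK 293T, 4,000 cells/well, plated o/n; cpd in DMSO, 5 hr, 37 C/5% CO2; B/G FRET substrate 2 hr RT; ex 405, em 460/530 nm.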

[14] = target: Thyrotropin-releasing hormone receptor (Homo sapiens) (UniProt P34981); experiment: qHTS assay to identify small molecule antagonists of the thyrotropin-releasing hormone receptor (TRHR) signaling pathway (AID 1346877; active = well fitted inhibition curve with a large enough effect in the repeat runs, not every such curve was filed as active; note: series mostly up to about 51 µM)
Thyrotropin-releasing hormone receptor (Homo sapiens), sequence (P34981 whole entry, looked up): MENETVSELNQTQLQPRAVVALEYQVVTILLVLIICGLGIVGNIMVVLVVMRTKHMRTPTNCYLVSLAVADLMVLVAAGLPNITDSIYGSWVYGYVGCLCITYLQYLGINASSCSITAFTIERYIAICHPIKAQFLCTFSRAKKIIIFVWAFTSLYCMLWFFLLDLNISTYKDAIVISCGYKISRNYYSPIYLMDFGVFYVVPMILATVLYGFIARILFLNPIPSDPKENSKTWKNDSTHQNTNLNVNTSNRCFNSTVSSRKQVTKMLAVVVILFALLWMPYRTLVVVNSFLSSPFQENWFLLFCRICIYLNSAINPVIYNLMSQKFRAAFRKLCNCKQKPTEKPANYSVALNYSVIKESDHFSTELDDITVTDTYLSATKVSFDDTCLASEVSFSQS
Outline: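 Kinetic fluorescence (3 min, 1 s resolution) following stimulation with TRH at 1 nM final; HEK293 cells bearing human TRHR; 5 min compound preincubation at RT; concentration-response over 15 points, triplicates.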

[15] = target: Thyrotropin-releasing hormone receptor (Homo sapiens) (UniProt P34981); experiment: qHTS assay to identify small molecule agonists of the thyrotropin-releasing hormone receptor (TRHR) signaling pathway (AID 1346891; calls by dose curve; note: series mostly up to about 58 µM)
Outline: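 Intracellular calcium rise, read as fluorescence every second for 3 min, served as the agonist signal in dye-loaded HEK293 cells expressing TRHR; each compound ran at 15 concentrations in triplicate.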

[16] = Human pregnane X receptor (PXR) small molecule agonists, qHTS cell viability counter screen (AID 1346977); note: nearly all actives have a fitted effect of over 50% in size; note: potency is the fitted concentration of half-maximal effect
Outline: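 PXR-Luc HepG2, 2,000 cells/well, 5% charcoal-stripped FBS; 5hr settle; cpd 24hr, 37C/5% CO2; CellTiter-Fluor at 23hr, read 1hr later (fluorescence).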

[17] = target: Progesterone receptor (Homo sapiens) (UniProt P06401); experiment: qHTS assay to identify small molecule antagonists of the progesterone receptor (PR) signaling pathway (AID 1346795; active = well fitted inhibition curve with a large enough effect in the signal ratio in the repeat runs, not every such curve was filed as active; the % refers to the signal ratio; note: potency is the fitted concentration of half-maximal effect)
Outline: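 Read-out is fluorescence from the LiveBLAzer B/G FRET substrate, cleaved by a UAS-controlled beta-lactamase in PR-UAS-bla HEK293T cells after 16 hr exposure to compound plus 1 nM promegestone (final), followed by 2 hr at room temperature.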

[18] = target: Androgen receptor (Homo sapiens) (UniProt P10275); experiment: qHTS assay to identify small molecule agonists of the androgen receptor (AR) signaling pathway in the presence of an antagonist (AID 1259381; calls by dose curve; note: nearly all actives have a fitted effect of over 15% in size)
Androgen receptor (Homo sapiens), sequence (P10275 whole entry, looked up): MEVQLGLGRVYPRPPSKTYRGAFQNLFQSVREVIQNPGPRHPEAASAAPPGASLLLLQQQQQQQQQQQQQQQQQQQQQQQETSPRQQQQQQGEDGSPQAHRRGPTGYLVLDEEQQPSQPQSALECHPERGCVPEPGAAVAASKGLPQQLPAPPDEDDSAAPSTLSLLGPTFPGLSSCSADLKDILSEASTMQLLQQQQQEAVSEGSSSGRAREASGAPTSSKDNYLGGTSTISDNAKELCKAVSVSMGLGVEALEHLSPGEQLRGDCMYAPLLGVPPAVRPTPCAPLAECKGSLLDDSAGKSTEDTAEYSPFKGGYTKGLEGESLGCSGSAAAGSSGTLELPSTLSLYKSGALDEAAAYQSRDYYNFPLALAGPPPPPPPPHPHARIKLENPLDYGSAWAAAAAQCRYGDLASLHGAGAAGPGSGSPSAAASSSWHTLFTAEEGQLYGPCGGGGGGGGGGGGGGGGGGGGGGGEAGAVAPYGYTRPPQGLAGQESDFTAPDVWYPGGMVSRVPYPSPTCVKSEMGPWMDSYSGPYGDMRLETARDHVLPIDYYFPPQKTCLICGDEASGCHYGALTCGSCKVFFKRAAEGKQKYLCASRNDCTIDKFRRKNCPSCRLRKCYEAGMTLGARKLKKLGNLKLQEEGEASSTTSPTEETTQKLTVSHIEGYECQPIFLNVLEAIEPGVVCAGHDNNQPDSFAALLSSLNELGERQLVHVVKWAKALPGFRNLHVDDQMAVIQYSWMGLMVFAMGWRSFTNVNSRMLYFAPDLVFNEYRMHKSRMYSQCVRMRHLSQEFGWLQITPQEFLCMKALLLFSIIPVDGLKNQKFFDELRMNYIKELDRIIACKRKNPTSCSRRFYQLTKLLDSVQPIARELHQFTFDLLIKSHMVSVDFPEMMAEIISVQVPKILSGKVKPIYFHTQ
Outline: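 Reporter-gene luminescence from MDA-kb2 cells exposed 16hr at 37C (0% CO2) to 15-point compound titrations with 3.0uM final nilutamide as AR antagonist.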

Measured: Potency

O=C(O)CCS
not listed: [17] | [18]
inactive: all other assays above

CCCCCCCCCCCCCCCC(=O)OCC
not listed: [15] | [17] | [18]
inactive: all other assays above

CC[C@H]1OC(=O)[C@H](C)[C@@H](O[C@H]2C[C@@](C)(OC)[C@@H](O)[C@H](C)O2)[C@H](C)[C@@H](O[C@@H]2O[C@H](C)C[C@H](N(C)C)[C@H]2O)[C@](C)(O)C[C@@H](C)/C(=N\OCOCCOC)[C@H](C)[C@@H](O)[C@]1(C)O
active: [7] 7.19 µM
not listed: [10] | [11] | [14] | [15] | [16] | [18]
inactive: all other assays above

CN1CCCN(C(c2ccccc2)c2ccc(Cl)cc2)CC1 (stereo unspecified)
active: [1] 26.6 µM | [2] 13.3 µM | [3] 13.3 µM | [17] 21.1 µM | [9] 15 µM | [10] 13.3 µM | [16] 13.3 µM
inactive: [18] | [4] | [5] | [6] | [8] | [12] | [13]

c1ccc(CNc2ncnc3c2ncn3C2CCCCO2)cc1 (stereo unspecified)
inactive: [1] | [2] | [3] | [7] | [8] | [17] | [9] | [12] | [13]
active: [4] 7.7 µM

CC(C)N(C)C
not listed: [11] | [17] | [18]
inactive: all other assays above

CC(C)(C)C1(CCc2ccc(Cl)cc2)CO1 (stereo unspecified)
not listed: [7] | [12] | [16] | [17] | [18]
inactive: all other assays above

COc1ccc2nc(S(=O)Cc3ncc(C)c(OC)c3C)[nH]c2c1 (stereo unspecified)
48 µM (active) and inactive: [7]
not listed: [9] | [10] | [13] | [16] | [17] | [18]
inactive: all other assays above

O=C(Oc1ccccc1)c1ccc2ccccc2c1O
active: [17] 30.6 µM
not listed: [4] | [6] | [10] | [11]
inactive: all other assays above

— PubChem BioAssay (Tox21)
